Common to all, as to test: DAPPL (digital affinity profiling via proximity ligation, sequencing); 10 mM Tris-HCl pH 7.5, 50 mM NaCl, 1 mM DTT, 4% glycerol, room temperature, 30 min; GST-TFs on glutathione beads, 16-mer random dsDNA library, 0.1% formaldehyde crosslink after washing; high values mean tight binding
For one test, the target named is T1, ELK1 (Homo sapiens, UniProt P19419 1-428).
T1 sequence: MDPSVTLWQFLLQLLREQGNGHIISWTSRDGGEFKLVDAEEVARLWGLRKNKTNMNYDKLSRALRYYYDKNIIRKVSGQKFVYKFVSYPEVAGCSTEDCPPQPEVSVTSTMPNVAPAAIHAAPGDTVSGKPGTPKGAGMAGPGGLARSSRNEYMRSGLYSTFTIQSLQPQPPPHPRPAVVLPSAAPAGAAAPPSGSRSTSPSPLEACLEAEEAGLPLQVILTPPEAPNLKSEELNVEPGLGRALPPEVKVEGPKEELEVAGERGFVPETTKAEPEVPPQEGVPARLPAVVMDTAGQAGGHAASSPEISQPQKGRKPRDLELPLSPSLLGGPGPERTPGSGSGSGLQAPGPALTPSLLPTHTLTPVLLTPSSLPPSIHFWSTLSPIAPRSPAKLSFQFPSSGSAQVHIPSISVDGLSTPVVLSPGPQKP
As to conditions: protein: recombinant; tags: N-terminal GST; dsDNA, one strand shown. In outline: (§1)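 Human transcription factors carrying a GST fusion were produced in yeast, bound to glutathione beads, tagged with DNA barcodes and pooled together with a tag-only sample. Each pool was held with 200 nmole of a random double-stranded 16-mer DNA library in Tris/NaCl/DTT/glycerol buffer for 30 min at room temperature, then washed, crosslinked in 0.1% formaldehyde, proximity-ligated with BsaI/T4 ligase (1 h, 37 °C), PCR-amplified and sequenced on an Illumina NextSeq500. Binding signal is the read frequency of each hexamer for a given factor divided by its frequency in the tag-only sample.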

Another test deals with T2, GABPA (Homo sapiens, UniProt Q06546 1-454).
T2 sequence: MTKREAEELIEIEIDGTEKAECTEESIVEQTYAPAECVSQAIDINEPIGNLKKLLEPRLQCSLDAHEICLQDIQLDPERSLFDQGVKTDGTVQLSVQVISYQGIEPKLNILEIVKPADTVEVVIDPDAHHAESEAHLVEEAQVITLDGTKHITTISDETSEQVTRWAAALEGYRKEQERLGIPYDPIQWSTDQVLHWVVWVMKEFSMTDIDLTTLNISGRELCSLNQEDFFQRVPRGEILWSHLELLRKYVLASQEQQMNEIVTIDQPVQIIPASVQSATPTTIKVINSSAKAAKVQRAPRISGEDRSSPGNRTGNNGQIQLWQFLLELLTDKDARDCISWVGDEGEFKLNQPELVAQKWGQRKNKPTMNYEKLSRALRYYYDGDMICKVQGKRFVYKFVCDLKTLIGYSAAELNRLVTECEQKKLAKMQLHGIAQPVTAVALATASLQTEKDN
To be noted: protein: recombinant; tags: N-terminal GST; dsDNA, one strand shown. In outline:
as §1

Another test addresses T3, ELK3 (Homo sapiens, UniProt P41970 1-407).
T3 sequence: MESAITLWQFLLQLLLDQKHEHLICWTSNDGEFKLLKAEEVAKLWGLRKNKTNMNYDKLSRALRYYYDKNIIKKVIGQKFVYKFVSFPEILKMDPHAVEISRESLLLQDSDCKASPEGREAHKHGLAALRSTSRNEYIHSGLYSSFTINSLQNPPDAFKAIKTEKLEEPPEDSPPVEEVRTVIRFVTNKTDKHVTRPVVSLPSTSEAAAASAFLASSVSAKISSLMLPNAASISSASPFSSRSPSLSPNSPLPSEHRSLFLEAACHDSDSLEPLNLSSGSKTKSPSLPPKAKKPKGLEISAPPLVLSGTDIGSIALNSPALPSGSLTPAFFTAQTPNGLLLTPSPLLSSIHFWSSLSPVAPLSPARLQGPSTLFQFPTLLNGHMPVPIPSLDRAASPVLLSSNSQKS
As to conditions: protein: recombinant; tags: N-terminal GST; dsDNA, one strand shown. The essentials:
as §1

Another test deals with T4, FEV (Homo sapiens, UniProt Q99581 1-238).
T4 sequence: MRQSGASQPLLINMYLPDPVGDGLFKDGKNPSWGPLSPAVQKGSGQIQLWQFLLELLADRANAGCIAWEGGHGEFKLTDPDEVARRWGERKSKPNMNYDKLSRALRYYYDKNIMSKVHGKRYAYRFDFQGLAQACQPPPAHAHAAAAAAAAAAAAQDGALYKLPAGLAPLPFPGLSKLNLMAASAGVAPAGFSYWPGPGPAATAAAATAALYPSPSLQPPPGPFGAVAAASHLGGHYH
To be noted: protein: recombinant; tags: N-terminal GST; dsDNA, one strand shown. The essentials: as §1

For another test, the target named is HSF1 (Homo sapiens, UniProt Q00613 1-529). To be noted: protein: recombinant; tags: N-terminal GST; chain copies: 3; dsDNA, one strand shown. In outline: as §1
The target in the next test is T5, ELK4 (Homo sapiens, UniProt P28324-2 1-405).
T5 sequence: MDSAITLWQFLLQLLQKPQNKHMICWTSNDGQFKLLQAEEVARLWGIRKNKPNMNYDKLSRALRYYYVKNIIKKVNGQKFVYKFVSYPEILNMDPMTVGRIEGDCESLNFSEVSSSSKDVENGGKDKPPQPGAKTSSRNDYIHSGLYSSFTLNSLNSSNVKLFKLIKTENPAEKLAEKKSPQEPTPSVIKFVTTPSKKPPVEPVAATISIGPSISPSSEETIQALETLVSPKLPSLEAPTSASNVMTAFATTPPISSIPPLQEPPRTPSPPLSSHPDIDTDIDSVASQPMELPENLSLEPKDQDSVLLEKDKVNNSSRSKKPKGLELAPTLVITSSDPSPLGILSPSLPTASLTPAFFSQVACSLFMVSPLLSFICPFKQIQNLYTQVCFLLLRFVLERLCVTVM
As to conditions: protein: recombinant; tags: N-terminal GST; dsDNA, one strand shown. The essentials: as §1

For a further test, the target named is T6, ETV2 (Homo sapiens, UniProt O00321 1-342).
T6 sequence: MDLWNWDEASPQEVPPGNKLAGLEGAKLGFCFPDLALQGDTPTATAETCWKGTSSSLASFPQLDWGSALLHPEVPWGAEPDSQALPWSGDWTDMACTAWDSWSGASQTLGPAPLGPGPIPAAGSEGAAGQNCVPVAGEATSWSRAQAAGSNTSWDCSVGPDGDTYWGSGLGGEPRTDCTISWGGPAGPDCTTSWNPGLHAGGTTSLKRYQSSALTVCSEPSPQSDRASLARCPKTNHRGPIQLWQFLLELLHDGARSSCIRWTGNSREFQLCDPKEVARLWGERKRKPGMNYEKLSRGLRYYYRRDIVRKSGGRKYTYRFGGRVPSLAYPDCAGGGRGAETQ
As to conditions: protein: recombinant; tags: N-terminal GST; dsDNA, one strand shown. In outline: as §1

The target of another test is T7, ELF3 (Homo sapiens, UniProt P78545 1-371).
T7 sequence: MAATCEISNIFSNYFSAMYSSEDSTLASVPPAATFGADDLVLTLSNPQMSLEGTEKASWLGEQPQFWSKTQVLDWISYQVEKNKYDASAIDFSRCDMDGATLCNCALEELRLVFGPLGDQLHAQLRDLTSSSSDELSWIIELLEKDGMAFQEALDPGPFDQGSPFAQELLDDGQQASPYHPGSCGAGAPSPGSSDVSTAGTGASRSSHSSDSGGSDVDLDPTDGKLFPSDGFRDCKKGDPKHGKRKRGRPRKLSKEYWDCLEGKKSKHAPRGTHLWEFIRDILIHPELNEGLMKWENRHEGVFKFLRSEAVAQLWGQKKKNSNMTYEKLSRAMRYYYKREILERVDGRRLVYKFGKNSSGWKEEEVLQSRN
To be noted: protein: recombinant; tags: N-terminal GST; dsDNA, one strand shown. The essentials: as §1

A further test addresses CRX (Homo sapiens, UniProt O43186 1-299). As to conditions: protein: recombinant; tags: N-terminal GST; dsDNA, one strand shown. The essentials: as §1
The next test has as its target ETV1 (Homo sapiens, UniProt P50549 1-477). To be noted: protein: recombinant; tags: N-terminal GST; dsDNA, one strand shown. In outline: as §1
The next test deals with T8, ETV3L (Homo sapiens, UniProt Q6ZN32 1-361).
T8 sequence: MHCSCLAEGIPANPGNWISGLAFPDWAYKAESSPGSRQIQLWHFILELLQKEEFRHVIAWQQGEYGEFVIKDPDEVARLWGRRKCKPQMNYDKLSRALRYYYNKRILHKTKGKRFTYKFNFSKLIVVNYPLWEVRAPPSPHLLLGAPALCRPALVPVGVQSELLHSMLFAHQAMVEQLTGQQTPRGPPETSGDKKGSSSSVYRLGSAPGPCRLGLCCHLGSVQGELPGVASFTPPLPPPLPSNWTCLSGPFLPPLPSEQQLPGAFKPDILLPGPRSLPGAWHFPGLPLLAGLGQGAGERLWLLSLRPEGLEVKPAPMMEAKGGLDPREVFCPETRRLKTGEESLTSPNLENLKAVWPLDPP
As to conditions: protein: recombinant; tags: N-terminal GST; dsDNA, one strand shown. The essentials:
as §1

The next test addresses T9, SPDEF (Homo sapiens, UniProt O95238 1-335).
T9 sequence: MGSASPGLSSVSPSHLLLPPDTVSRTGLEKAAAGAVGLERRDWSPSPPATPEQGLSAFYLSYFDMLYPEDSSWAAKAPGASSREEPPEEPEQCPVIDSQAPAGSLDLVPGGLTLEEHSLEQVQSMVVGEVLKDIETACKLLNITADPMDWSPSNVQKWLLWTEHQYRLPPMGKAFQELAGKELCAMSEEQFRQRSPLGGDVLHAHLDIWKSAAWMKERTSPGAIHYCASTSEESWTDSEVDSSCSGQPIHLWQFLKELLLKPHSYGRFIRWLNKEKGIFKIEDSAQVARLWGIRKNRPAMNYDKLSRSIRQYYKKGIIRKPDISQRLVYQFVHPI
As to conditions: protein: recombinant; tags: N-terminal GST; dsDNA, one strand shown. In outline: as §1

For a further test, the target named is T10, ETV7 (Homo sapiens, UniProt Q9Y603 1-341).
T10 sequence: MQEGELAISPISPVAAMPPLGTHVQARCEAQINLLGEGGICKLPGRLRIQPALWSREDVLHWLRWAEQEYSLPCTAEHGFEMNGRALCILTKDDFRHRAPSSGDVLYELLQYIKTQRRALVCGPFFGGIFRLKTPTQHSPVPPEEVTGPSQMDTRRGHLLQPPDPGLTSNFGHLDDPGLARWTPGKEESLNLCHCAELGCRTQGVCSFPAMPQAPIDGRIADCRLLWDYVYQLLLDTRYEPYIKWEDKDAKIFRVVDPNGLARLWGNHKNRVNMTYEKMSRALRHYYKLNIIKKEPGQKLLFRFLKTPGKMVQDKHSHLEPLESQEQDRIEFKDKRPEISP
As to conditions: protein: recombinant; tags: N-terminal GST; dsDNA, one strand shown. In outline:
as §1

In the next test the target is ELF4 (Homo sapiens, UniProt Q99607 1-663). As to conditions: protein: recombinant; tags: N-terminal GST; dsDNA, one strand shown. In outline: as §1
Chain of ELF4 (Q99607 whole entry): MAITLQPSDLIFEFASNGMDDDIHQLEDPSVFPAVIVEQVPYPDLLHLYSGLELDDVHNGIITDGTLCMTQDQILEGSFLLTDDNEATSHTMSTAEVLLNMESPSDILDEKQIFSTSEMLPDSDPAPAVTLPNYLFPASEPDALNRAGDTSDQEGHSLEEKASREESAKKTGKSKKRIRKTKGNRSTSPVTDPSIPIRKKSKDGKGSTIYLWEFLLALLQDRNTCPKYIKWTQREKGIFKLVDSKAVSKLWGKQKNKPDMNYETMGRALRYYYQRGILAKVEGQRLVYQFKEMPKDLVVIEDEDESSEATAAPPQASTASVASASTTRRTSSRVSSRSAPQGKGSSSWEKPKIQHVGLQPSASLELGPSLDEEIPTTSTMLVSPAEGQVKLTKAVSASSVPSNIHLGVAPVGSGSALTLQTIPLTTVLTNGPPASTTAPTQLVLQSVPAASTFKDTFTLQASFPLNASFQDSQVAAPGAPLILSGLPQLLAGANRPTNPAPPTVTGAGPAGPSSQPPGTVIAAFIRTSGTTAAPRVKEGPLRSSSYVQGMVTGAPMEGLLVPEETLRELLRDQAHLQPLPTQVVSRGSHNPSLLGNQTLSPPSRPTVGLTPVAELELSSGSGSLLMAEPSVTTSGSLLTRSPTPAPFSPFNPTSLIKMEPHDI

Chain of HSF1 (Q00613 whole entry): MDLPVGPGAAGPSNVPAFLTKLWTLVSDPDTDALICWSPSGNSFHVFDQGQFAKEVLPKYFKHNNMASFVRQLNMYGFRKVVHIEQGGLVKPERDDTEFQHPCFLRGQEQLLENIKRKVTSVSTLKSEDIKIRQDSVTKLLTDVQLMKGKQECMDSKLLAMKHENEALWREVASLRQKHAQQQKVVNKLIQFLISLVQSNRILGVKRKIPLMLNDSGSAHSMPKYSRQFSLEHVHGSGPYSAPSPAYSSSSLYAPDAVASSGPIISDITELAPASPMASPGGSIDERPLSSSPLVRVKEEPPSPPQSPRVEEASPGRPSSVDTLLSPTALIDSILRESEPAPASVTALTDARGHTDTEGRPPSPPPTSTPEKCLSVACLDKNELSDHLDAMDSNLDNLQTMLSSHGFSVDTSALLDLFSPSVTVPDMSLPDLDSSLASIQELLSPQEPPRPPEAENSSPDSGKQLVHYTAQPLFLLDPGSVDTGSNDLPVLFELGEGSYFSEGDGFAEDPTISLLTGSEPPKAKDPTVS
Chain of CRX (O43186 whole entry): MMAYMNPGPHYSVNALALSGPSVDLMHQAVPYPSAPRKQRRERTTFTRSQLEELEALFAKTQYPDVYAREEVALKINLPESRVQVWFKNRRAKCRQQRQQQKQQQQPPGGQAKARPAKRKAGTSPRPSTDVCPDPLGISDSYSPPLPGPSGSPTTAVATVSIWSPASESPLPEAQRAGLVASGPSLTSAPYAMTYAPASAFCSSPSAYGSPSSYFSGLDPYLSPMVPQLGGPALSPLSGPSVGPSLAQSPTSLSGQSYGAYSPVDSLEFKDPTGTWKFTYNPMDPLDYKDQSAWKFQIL
Chain of ETV1 (P50549 whole entry): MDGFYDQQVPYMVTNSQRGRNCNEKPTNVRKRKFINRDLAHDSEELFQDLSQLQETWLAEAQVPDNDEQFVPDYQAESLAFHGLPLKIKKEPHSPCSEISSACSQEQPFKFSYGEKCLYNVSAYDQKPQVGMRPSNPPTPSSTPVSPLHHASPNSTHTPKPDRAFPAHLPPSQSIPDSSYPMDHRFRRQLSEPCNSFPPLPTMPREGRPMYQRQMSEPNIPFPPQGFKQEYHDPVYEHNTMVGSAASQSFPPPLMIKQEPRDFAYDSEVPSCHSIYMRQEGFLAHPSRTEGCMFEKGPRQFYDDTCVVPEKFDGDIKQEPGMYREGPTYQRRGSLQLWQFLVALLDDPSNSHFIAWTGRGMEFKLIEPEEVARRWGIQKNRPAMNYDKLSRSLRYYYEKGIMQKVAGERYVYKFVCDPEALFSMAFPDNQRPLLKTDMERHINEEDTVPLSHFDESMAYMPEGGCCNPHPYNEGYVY

TAGACA: the binding signal in the test with ELK1 was 1.07 fold enrichment (6-mer frequency, TF over GST control); with GABPA, 1.01 fold enrichment (6-mer frequency, TF over GST control); with ELK3, 1.02 fold enrichment (6-mer frequency, TF over GST control); with FEV it was 1.02 fold enrichment (6-mer frequency, TF over GST control); with HSF1, 1.11 fold enrichment (6-mer frequency, TF over GST control); in the test with ELK4, 1.11 fold enrichment (6-mer frequency, TF over GST control). For the same sequence, the binding signal with ETV2 was 1.01 fold enrichment (6-mer frequency, TF over GST control); with ELF3, 1.01 fold enrichment (6-mer frequency, TF over GST control); in the test with CRX, 1.03 fold enrichment (6-mer frequency, TF over GST control); with ETV1, 1.01 fold enrichment (6-mer frequency, TF over GST control); in the test with ETV3L, 1.01 fold enrichment (6-mer frequency, TF over GST control); in the test with SPDEF it was 1.03 fold enrichment (6-mer frequency, TF over GST control). Besides, in the test with ETV7, the binding signal was 1.07 fold enrichment (6-mer frequency, TF over GST control).

Turning to CCAGAA, the binding signal in the test with ELK3 was 1 fold enrichment (6-mer frequency, TF over GST control); in the test with HSF1, 3.7 fold enrichment (6-mer frequency, TF over GST control); with ELF4, 1.05 fold enrichment (6-mer frequency, TF over GST control); in the test with ELK4, 1.06 fold enrichment (6-mer frequency, TF over GST control); with ETV2, 1.05 fold enrichment (6-mer frequency, TF over GST control); with ELF3, 1.07 fold enrichment (6-mer frequency, TF over GST control). Besides, the binding signal is 1.49 fold enrichment (6-mer frequency, TF over GST control) with CRX and 1.05 fold enrichment (6-mer frequency, TF over GST control) in the test with ETV7.

The values above are taken from PMC7862700, “An all-to-all approach to the identification of sequence-specific readers for epigenetic DNA modifications on cytosine”.
